Source: PubChem
The full list was thinned out, with hits kept by preference.
nsP2pro inh = CHIKV nsP2 protease inhibition, primary qHTS. Potency, µM (doses to about 24.9 µM), actives largely listed as inhibitors. FRET peptide cleavage, nsP2pro, fluorescence 1 h. 31,000 tested, 1.1% active. Q8JUX6; further: nearly all actives have a fitted effect of over 60% in size
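Purified recombinant nsP2pro (150 nM final) in 10 mM Tris-HCl pH 8.0 with 0.01% Tween 20 was preincubated 15 min at room temperature with compound (7 concentrations, up to 25 uM). FRET peptide 2 substrate (2.5 uM final) was then added; fluorescence was read after 1 h.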
nsP2 cell sec = inhibits CHIKV nsP2 protease in cells | shares compounds with nsP2pro inh | cell-based CHIKV nsP2 protease reporter assay | Potency, µM (titrated, usually from 51.1 µM), actives largely listed as inhibitors | 450 tested, 10% active | AID 1964100; further: nearly all actives have a fitted effect of over 70% in size
NSP2 full ctr = inhibits full-length CHIKV NSP2 enzyme; shares compounds with nsP2pro inh; Full-length CHIKV NSP2 protease enzymatic counterscreen; Potency, µM (series often up to 50.7 µM), usual class: inhibitors; 410 tested, 39% active; further: nearly all actives have a fitted effect of over 65% in size
Furin counterscr = selectivity counter-screen for CHIKV nsP2 protease inhibitors: human furin; shares compounds with nsP2pro inh; Recombinant human furin enzymatic counterscreen, fluorogenic substrate; Potency, µM (highest dose often 50.6 µM), actives largely listed as inhibitors; 410 tested, 6% active
Target sequence (P09958 whole entry, looked up): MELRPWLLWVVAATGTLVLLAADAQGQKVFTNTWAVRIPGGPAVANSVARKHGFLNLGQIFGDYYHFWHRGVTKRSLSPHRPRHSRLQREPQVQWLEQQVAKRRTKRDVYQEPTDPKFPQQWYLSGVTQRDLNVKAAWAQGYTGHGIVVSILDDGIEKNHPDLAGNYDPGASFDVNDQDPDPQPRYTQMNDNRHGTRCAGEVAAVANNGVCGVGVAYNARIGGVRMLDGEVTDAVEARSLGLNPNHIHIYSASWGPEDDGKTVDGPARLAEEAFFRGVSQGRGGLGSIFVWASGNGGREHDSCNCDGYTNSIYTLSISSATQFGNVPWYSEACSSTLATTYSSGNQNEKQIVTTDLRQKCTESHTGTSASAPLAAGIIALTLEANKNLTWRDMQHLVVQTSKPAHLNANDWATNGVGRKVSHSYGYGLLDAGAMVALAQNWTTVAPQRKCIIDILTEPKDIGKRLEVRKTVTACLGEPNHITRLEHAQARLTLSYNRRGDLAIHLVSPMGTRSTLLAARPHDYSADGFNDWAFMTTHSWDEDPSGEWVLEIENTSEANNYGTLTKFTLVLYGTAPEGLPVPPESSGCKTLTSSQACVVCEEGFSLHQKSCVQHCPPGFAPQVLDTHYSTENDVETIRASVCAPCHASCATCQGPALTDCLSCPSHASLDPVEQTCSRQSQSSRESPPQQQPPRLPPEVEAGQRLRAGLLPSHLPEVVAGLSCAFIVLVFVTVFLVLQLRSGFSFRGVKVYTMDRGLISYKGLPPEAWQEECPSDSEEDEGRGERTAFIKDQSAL
nsP2 NS23 pep = nsP2pro inhibition on native NS2/3 peptide substrate. shares compounds with nsP2pro inh. Purified CHIKV nsP2 protease, endogenous NS2/3 peptide cleavage. Potency, µM (titrated, usually from 51 µM), actives largely listed as inhibitors. 410 tested, 34% active; further: nearly all actives have a fitted effect of over 55% in size
Papain cs = selectivity counter-screen for CHIKV nsP2 protease inhibitors: papain | 410 tested, 5% active | AID 1964104 | shares compounds with nsP2pro inh | purified papain protease activity, enzymatic inhibition | Potency, µM (titrated, usually from 51 µM), hits mostly inhibitors
nsP2pro confirm = CHIKV nsP2 protease inhibition, confirmatory qHTS; shares compounds with nsP2pro inh; CHIKV nsP2 protease enzymatic activity, qHTS; Potency, µM (series often up to 25.5 µM), usual class: inhibitors; 410 tested, 43% active; further: nearly all actives have a fitted effect of over 75% in size
HCV NS3 counter = selectivity counter-screen for CHIKV nsP2 protease inhibitors: HCV NS3/4A; AID 1964106; shares compounds with nsP2pro inh; HCV NS3/4A protease biochemical counterscreen; Potency, µM (top dose mostly 50.9 µM), most hits filed as inhibitors; 410 tested, 20% active; further: nearly all actives have a fitted effect of over 55% in size
Each line names hits and unclear results; the compound was inactive in the other large screens (follow-up assays come after a bar, where shown). The call rests on the fitted dose curve.

C=CCNC(=O)c1cnn2c1CN(C(=O)OCc1ccccc1)CC2	none
CN1CCCC2(C1)CN(C)c1ccc(C(=O)NCC3CCCCC3)cc12 (configuration not stated)	none
O=C(N1CCOCC1)N1CCN(c2ccc(Cl)cc2)CC1	none
Nc1c(-c2ccncc2)cc[nH]c1=O	none
OCc1ccc(-c2ccc3ncnc(NCCc4cnc[nH]4)c3c2)o1	nsP2pro inh 1.12µM | nsP2 cell sec 20.6µM | NSP2 full ctr inactive | Furin counterscr inactive | nsP2 NS23 pep inactive | Papain cs inactive | nsP2pro confirm inactive | HCV NS3 counter 10.3µM
CNc1oc(-c2ccccc2-c2ccccc2)nc1C#N	none
CC(C)(CO)c1cc2cc(NC(=O)C3(c4ccc5c(c4)OC(F)(F)O5)CC3)c(F)cc2n1C[C@@H](O)CO	none
CCCN1C[C@H](C)[C@@H](O)[C@](C)(O)[C@@H](CC)OC(=O)[C@H](C)[C@@H](O[C@H]2C[C@@](C)(OC)[C@@H](O)[C@H](C)O2)C(C)[C@@H](O[C@@H]2O[C@H](C)C[C@H](N(C)C)[C@H]2O)[C@](C)(O)C[C@H]1C (some centres not stated)	none
O=C(NCc1ccccc1)c1cn(C2CNC2)nn1	none
O=C(Nc1ccc(N2CCN(c3ccc(F)cc3)CC2)c(C(=O)O)c1)c1cccs1	nsP2pro inh inconclusive | nsP2 cell sec inactive | NSP2 full ctr 5.2µM | Furin counterscr inactive | nsP2 NS23 pep 13µM | Papain cs inactive | nsP2pro confirm 8µM | HCV NS3 counter 4.1µM
Cn1cc(-c2cnc(Nc3ccc(F)cc3)c3c2CCO3)cn1	none
CC1CCN(C(=O)C2(c3ccc(NC(=O)C4CC4)cc3)CCCCC2)CC1	none
CCN(C(=O)CO)[C@H]1CN(C(=Nc2cccc(OC(F)F)c2)NC#N)N=C1c1ccc(Cl)c(Cl)c1	none
CC(C)C[C@H](N)c1nnc(SCc2ccc(Cl)cc2Cl)o1	nsP2pro inh inconclusive | nsP2 cell sec inactive
Clc1ccc(CSc2nc3ncc(Br)cc3[nH]2)cc1	none
CCCCOc1ccc(C(=O)N2CCN(CCc3ccncc3)CC2)cc1	nsP2pro inh inconclusive | nsP2 cell sec inactive
c1ccc(C2=NOC3(CCN(C4CCCCC4)CC3)C2)cc1	none
CCOC(=O)c1ccc(N2C(=O)c3n[nH]c(-c4ccco4)c3C2c2cccc(F)c2)cc1 (configuration not stated)	none
Cc1cccc(N(C)C(=O)CN(C)S(=O)(=O)c2ccc3[nH]c4c(c3c2)CCCC4)c1	nsP2pro inh inconclusive | nsP2 cell sec inactive
C#CCOc1ccc(C(C)=O)cc1-c1nnc2n1N=C(c1ccc(OC)c(OC)c1)CS2	none
Cn1ncnc1[C@H]1c2n[nH]c(=O)c3cc(F)cc(c23)N[C@@H]1c1ccc(F)cc1	none
COc1c(C(C)C)c(O)c(O)c2c1C(OC)[C@H]1OC(=O)[C@@]23CCCC(C)(C)[C@H]13 (some centres not stated)	none
CC1CCCCCCCc2cc(O)cc(O)c2C(=O)O1 (configuration not stated)	none
CCC(O)C(C)C1CCC(C(C)C(=O)O)O1 (configuration not stated)	none
O=C(O)CSc1cc(NS(=O)(=O)c2ccc(Br)cc2)c2ccccc2c1O	nsP2pro inh 1µM | nsP2 cell sec inconclusive | NSP2 full ctr 4.1µM | Furin counterscr inactive | nsP2 NS23 pep 1.8µM | Papain cs 18µM | nsP2pro confirm 0.8µM | HCV NS3 counter inconclusive
COc1cccc(C(=O)Nc2ccc3nc(N4CCC(C)CC4)cc(C)c3c2)c1	none
Fc1ccc(-c2ccc(Nc3nc(-c4ccncc4)nc4ccccc34)cc2F)c(F)c1	none
Cc1cccc(NC(=O)c2cc(-c3ccc(C)c(C)c3)nc3ccccc23)c1	none
O=C(Nc1cnc(N2CCN(c3ccccc3)CC2)c(C(=O)O)c1)c1cccs1	nsP2pro inh 2.5µM | nsP2 cell sec inactive | NSP2 full ctr 2.1µM | Furin counterscr inconclusive | nsP2 NS23 pep 6.5µM | Papain cs inactive | nsP2pro confirm 5.7µM | HCV NS3 counter 2.9µM
CCOC(=O)[C@H](C)C[C@@H](Cc1ccc(-c2ccccc2)cc1)NC(=O)CCC(=O)O	none
O=S(=O)(Nc1ccccc1)c1ccc(NCc2ccc(Br)cc2O)cc1	none
CCCCc1ccc(O)cc1O	none
O=C(NCCCc1ccccc1F)[C@@]12CNC[C@@H]1CN(Cc1ccccc1)C2	none
CC[C@@H](C)Nc1cc(C(=O)NC2CC3CC[C@@H](C2)N3c2ccc(C(=O)C3CC3)cn2)c(C)cc1C(N)=O (some centres not stated)	none
O=C(Nc1ccc(N2CCN(CCOc3ccc(Cl)cc3)CC2)c(C(=O)O)c1)c1ccc(F)cc1	nsP2pro inh 3.55µM | nsP2 cell sec inactive | NSP2 full ctr 3.26µM | Furin counterscr inconclusive | nsP2 NS23 pep 8.19µM | Papain cs inactive | nsP2pro confirm 7.11µM | HCV NS3 counter 2.06µM
Cc1cc(=O)[nH]c2nnc(SCc3ccc(Cl)cc3Cl)n12	none
NNc1ccc(NC(=O)c2cccs2)cn1	none
Nc1c(Br)cc(Br)cc1CNC1CCC(O)CC1 (configuration not stated)	none
C(#Cc1nc2ncccc2nc1OCCN1CCCC1)c1ccccc1	nsP2pro inh 7µM | nsP2 cell sec inconclusive | NSP2 full ctr 18µM | Furin counterscr 23µM | nsP2 NS23 pep 16µM | Papain cs inactive | nsP2pro confirm 8µM | HCV NS3 counter inactive
Cc1ccc(S(=O)(=O)c2ncccc2[N+](=O)[O-])cc1	nsP2pro inh inconclusive | nsP2 cell sec 3.66µM | NSP2 full ctr inconclusive | Furin counterscr inactive | nsP2 NS23 pep 9.19µM | Papain cs inactive | nsP2pro confirm 7.98µM | HCV NS3 counter inactive
COc1cncc(NC(=O)c2cccs2)c1	none
COc1ccc2cc3c(NC(=O)c4ccco4)nn(C)c3nc2c1	none
O=C([C@@H](Cc1ccc(O[S+](=O)([O-])c2cccnc2)cc1)N[S+](=O)([O-])c1cccc2cccnc12)N1CCN(c2ccccc2)CC1	none
